From PubChem
MCF10A rereplic: induces DNA re-replication in MCF 10a normal breast cells. AID 624296. actives 2.9% (n = 350,000). Potency, µM (titrated, usually from 46.1 µM), for the others: at the top dose activity, positive = re-replication, most hits filed as activators. MCF 10A DNA re-replication, Hoechst nuclear intensity, 48 h; also: potency is read from the fitted curve at half-maximal effect; % of control where 0% means no effect; nearly all actives have a fitted effect of over 50% in size
BCR signal inh: chronic active BCR signaling inhibition; actives 0.05% (n = 340,000); AID 493014; ABC-DLBCL IkBa-CBG/CBR reporter, luminescence ratio, 4 h; Potency, µM (doses to about 46.1 µM), for inactives: at the highest dose activity change, negative = inhibition, hits mostly inhibitors; active = well fitted inhibition curve with a large enough effect in the signal ratio, with a control signal flat, not every such curve was filed as active; inconclusive = small, poorly fitted or top-dose-only effect, or effect the other way, or a change in a side signal; the % refers to the signal ratio;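 also: potency is read from the fitted curve at half-maximal effect; plate controls were basal doxycycline-induced cells for no effect and cells given 10 µM MG132 for full effect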
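Cell line TMD8 (human ABC DLBCL), stably expressing tet-inducible CBG68-IkBa fusion and CBR; IMDM/0.5% FBS; cpd up to 46 uM; dox induction, 4 h, 37C/5% CO2; dual luminescence; green/red ratio; MG132 control.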
SW480 rereplic: DNA re-replication induction in SW480 cells | SW480 DNA re-replication, Hoechst DNA content imaging, 48 h | Potency, µM (titrated, usually from 46.1 µM), for inactives: at the top dose re-replication activation, actives largely listed as activators | actives 1.8% (n = 340,000); also: potency is read from the fitted curve at half-maximal effect; % of control where 0% means no effect; nearly all actives have a fitted effect of over 55% in size
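Treated cells incubate 48 hr (37 C, 5% CO2), are stained 40 min with Hoechst, and nuclear fluorescence is enumerated; a rise in nuclei with high DNA signal marks re-replication.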
IL-1B inflam inh: inflammasome signaling inhibition, IL-1 beta readout. activity change, % at 57.5 µM. actives 4.7% (n = 360,000). THP-1 LPS/ATP IL-1B secretion, AlphaLISA, 16 h; active compounds read low. AID 743279; in the data active = activity change below about -50%; inconclusive = mostly about -30% to -49%; also: % is scaled to controls: 0 for no effect and ±100 for the full control effect
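THP-1 cells pretreated 1 hr with compounds (up to 57.5 uM final), then stimulated with LPS (250 ng/mL final) plus ATP (1.25 mM final); secreted IL-1B measured by AlphaLISA after 16 hr, decreased signal indicating inhibition.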
TDP1 cell CPT: DT40-hTDP1 cell growth loss with CPT. chicken DT40 Tdp1-/-;hTDP1 cells + 20 nM CPT, ATP luminescence, 48 h. actives 12% (n = 420,000). Potency, µM (top dose mostly 46.2 µM), for the others: top-dose activity change, negative = growth inhibition, actives largely listed as inhibitors; also: potency is read from the fitted curve at half-maximal effect; % is scaled to controls: 0 for no effect and ±100 for the full control effect; nearly all actives have a fitted effect of over 55% in size
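Cell growth measured by CellTiter-Glo luminescence after a minimum 48 h, 37 C compound exposure with 20 nM CPT in Tdp1-knockout DT40 cells stably expressing hTDP1, seeded 400/well; qHTS titration format.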
TDP1 cell noCPT: qHTS for Inhibitors of human tyrosyl-DNA phosphodiesterase 1 (TDP1): qHTS in cells in absence of CPT. AID 686978, 2013. actives 15% (n = 420,000). Potency, µM (doses to about 46.2 µM), inactives show at the highest dose activity change, negative = growth inhibition, hits mostly inhibitors. DT40 Tdp1-/- hTDP1 cells, no CPT, ATP luminescence, 48 h; also: potency is read from the fitted curve at half-maximal effect; % is scaled to controls: 0 for no effect and ±100 for the full control effect; nearly all actives have a fitted effect of over 55% in size
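Cells were dispensed at 400 per well, compounds added by pin tool, plates incubated ≥48 hr at 37 °C, then CellTiter-Glo added for 30 min at room temperature before luminescence reading. Line: DT40 Tdp1-/- complemented with hTDP1; camptothecin omitted.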
An asterisk follows results filed as active; [ ] = another dose, or the depositor's remark. Hits are enriched below; roughly 19% of the tested compounds scored in any of these assays. Unless noted, calls follow the shape of the dose curve; as a rule, active = well fitted curve in the direction sought with a large enough effect; inconclusive = small, poorly fitted or top-dose-only effect, or another doubt; inactive = no such curve, though single readings can be large; an effect the other way counts as inactive or inconclusive.

Results for OC(COc1ccc2ccccc2c1Br)Cn1cnc(-c2ccccc2)c1 (centres undefined) ?
MCF10A rereplic: inconclusive; BCR signal inh: inconclusive; SW480 rereplic: 11%; IL-1B inflam inh: -96*; TDP1 cell CPT: inconclusive; TDP1 cell noCPT: inconclusive

How did Cc1ccc(S(=O)(=O)N2CC3=C(C2)C2CC2(C)C3)cc1 (centres undefined) do in these assays?
IL-1B inflam inh: 17; TDP1 cell CPT: -16%; TDP1 cell noCPT: inconclusive

What do the screens show for `CCN(CC)C(=O)Cn1cc(C(=O)C(=O)Nc2ccc3c(c2)OCCO3)c2ccccc21`?
MCF10A rereplic: inconclusive; BCR signal inh: inconclusive; SW480 rereplic: 1%; IL-1B inflam inh: inconclusive; TDP1 cell CPT: 18µM*; TDP1 cell noCPT: 23µM*

What do the screens show for `COc1ccc(NC(=O)C(=O)NCC2CCCN2S(=O)(=O)c2ccc(C)cc2)cc1` (centres undefined)?
MCF10A rereplic: inconclusive; BCR signal inh: inconclusive; SW480 rereplic: inconclusive; IL-1B inflam inh: 58; TDP1 cell CPT: 0.0058µM*; TDP1 cell noCPT: 0.018µM*

Results for Cc1cc(NC2CCCCC2)nc(-c2ccccc2O)n1 ?
MCF10A rereplic: 18µM*; BCR signal inh: 14%; SW480 rereplic: 0%; IL-1B inflam inh: 2; TDP1 cell CPT: -21%; TDP1 cell noCPT: inconclusive

What do the screens show for `CCO/C(C)=C1/SC(=S)NC1=O`?
MCF10A rereplic: 5%; BCR signal inh: 2%; SW480 rereplic: -5%[9.22 µM]; IL-1B inflam inh: -1; TDP1 cell CPT: 8%; TDP1 cell noCPT: -25%

Results for COc1ccc(-c2csc(NCCc3nc4cc(Cl)c(N5CCCCC5)cc4n3CCOCCO)n2)cc1 ?
MCF10A rereplic: 6%; SW480 rereplic: 2%; IL-1B inflam inh: 0; TDP1 cell CPT: 23µM*; TDP1 cell noCPT: 9.2µM*

How did CC(=O)Nc1ccc(NC(=O)CSc2nc3[nH]ncc3c(=O)n2-c2ccccc2)cc1 do in these assays?
MCF10A rereplic: 9%; BCR signal inh: inconclusive; SW480 rereplic: 1%; IL-1B inflam inh: 0; TDP1 cell CPT: 4%; TDP1 cell noCPT: -22%

What do the screens show for `CCOC(=O)c1c(NC(=O)COC(=O)c2ccccc2NC)sc(C(=O)N(C)C)c1C`?
MCF10A rereplic: 11%; BCR signal inh: 2%; SW480 rereplic: 16%; IL-1B inflam inh: -79*; TDP1 cell CPT: inconclusive; TDP1 cell noCPT: inconclusive

Results for Cc1cccc(NC(=O)Cn2c(=O)n(Cc3nc(-c4ccccc4)no3)c(=O)c3ccccc32)c1 ?
TDP1 cell CPT: -29%; TDP1 cell noCPT: inconclusive

What do the screens show for `CC(=O)OC1CCC2C3CCC4=CC(=O)CCC4(C)C3CCC2(C)[C@]1(C)O` (some centres undefined)?
MCF10A rereplic: -17%; SW480 rereplic: -3%

How did O=C(c1ccc(COc2ccccc2Br)o1)N1N=C(C(F)F)CC1(O)C(F)F (centres undefined) do in these assays?
MCF10A rereplic: inconclusive; BCR signal inh: -4%; SW480 rereplic: -51%; IL-1B inflam inh: 7; TDP1 cell CPT: 18µM*; TDP1 cell noCPT: 26µM*

Results for Cc1cc(C(=O)N/N=C/c2cccc(OC(=O)c3cccc(Br)c3)c2)n[nH]1 ?
MCF10A rereplic: -2%; BCR signal inh: -8%; SW480 rereplic: 3%; IL-1B inflam inh: -15; TDP1 cell CPT: -7%; TDP1 cell noCPT: -2%

How did CCOC(=O)c1ccc(NC(=O)CSc2nc(C)cc(=O)[nH]2)cc1 do in these assays?
MCF10A rereplic: 0%; BCR signal inh: 3%; SW480 rereplic: -2%; IL-1B inflam inh: 35; TDP1 cell CPT: -7%; TDP1 cell noCPT: -3%

What do the screens show for `COc1ccc(C2OCC(C)([N+](=O)[O-])CO2)cc1` (centres undefined)?
MCF10A rereplic: 0%; SW480 rereplic: -4%; IL-1B inflam inh: 8; TDP1 cell CPT: 13%; TDP1 cell noCPT: 7%

What do the screens show for `CN1c2ccccc2C(C)(C)C12C=Cc1cc(O)ccc1O2` (centres undefined)?
MCF10A rereplic: -10%; BCR signal inh: 4%; SW480 rereplic: 22%; IL-1B inflam inh: -74*; TDP1 cell CPT: 13µM*; TDP1 cell noCPT: 16µM*

How did O=C(c1ccc(F)cc1F)N1CCC(c2noc(-c3ccc(S(=O)(=O)N4CCCC4)cc3)n2)CC1 do in these assays?
TDP1 cell CPT: -1%; TDP1 cell noCPT: inconclusive

What do the screens show for `CC(C)CN1CCN(Cc2c[nH]c3ccccc23)CC1CCO` (centres undefined)?
MCF10A rereplic: -2%; BCR signal inh: -3%; SW480 rereplic: 8%; IL-1B inflam inh: -8; TDP1 cell CPT: 8.2µM*; TDP1 cell noCPT: inconclusive

How did COc1ccccc1CN1COc2ccc3c(oc(=O)c4ccccc43)c2C1 do in these assays?
TDP1 cell CPT: inconclusive; TDP1 cell noCPT: 23µM*

Results for N#C/C(=C\c1ccncc1)c1nc2ccccc2[nH]1 ?
MCF10A rereplic: inconclusive; BCR signal inh: inconclusive; SW480 rereplic: -1%; IL-1B inflam inh: -64*; TDP1 cell CPT: inconclusive; TDP1 cell noCPT: inconclusive

What do the screens show for `COC(=O)c1scc(-c2ccc(C)cc2)c1S(=O)(=O)N1CCN(c2ccc(C(C)=O)cc2)CC1`?
TDP1 cell CPT: 23µM*; TDP1 cell noCPT: inconclusive

Results for COc1ccc(CCNC(=O)c2ccc(CNc3nc(=S)[nH]c4ccccc34)cc2)cc1OC ?
MCF10A rereplic: 11%; BCR signal inh: inconclusive; SW480 rereplic: -1%; IL-1B inflam inh: 6; TDP1 cell CPT: 15µM*; TDP1 cell noCPT: inconclusive

Results for Cc1cc(C)c(-n2c(SCc3nc4ccccc4s3)n[nH]c2=O)c(C)c1 ?
MCF10A rereplic: 15%; BCR signal inh: 3%; SW480 rereplic: -1%; IL-1B inflam inh: -95*; TDP1 cell CPT: inconclusive; TDP1 cell noCPT: 29µM*

How did Cc1cccc(CC(=O)NCC2CCCCC2)c1 do in these assays?
MCF10A rereplic: 0%; BCR signal inh: 6%; SW480 rereplic: 9%; IL-1B inflam inh: -4; TDP1 cell CPT: inconclusive; TDP1 cell noCPT: -25%

How did CC1CCN(S(=O)(=O)c2cc(C(=O)N3CCN(c4ccccc4)CC3)ccc2Br)CC1 do in these assays?
IL-1B inflam inh: -18; TDP1 cell CPT: 23µM*; TDP1 cell noCPT: 15µM*

How did CCOc1ccc(C(=O)OCc2cc(=O)n3nc(C(C)C)sc3n2)cc1 do in these assays?
TDP1 cell CPT: -12%; TDP1 cell noCPT: -8%

What do the screens show for `COc1ccc(CN2CCN(Cc3c[nH]c4ccccc34)CC2)c(OC)c1`?
IL-1B inflam inh: -29; TDP1 cell CPT: -83%; TDP1 cell noCPT: 0.29µM*
